Test results from PubChem BioAssay.
Active and inactive are the calls of the source. Unless noted, the rule behind the calls is not given here.

Tests used:
[1] = test system: XIP peptide (Xip251-270) binding; assay: XIP fragment 251-270 binding compounds – biochemical, small-molecule microarray, fluorescence 635/667 nm, 0.1 µg/mL protein, primary screen (AID 1182); conditions: fluorescent protein binding, 635 nm, higher = more signal, called active from +8 up or from −8 down
XIP peptide (Xip251-270) = assay: compounds binding XIP fragment 251-270 – biochemical, small-molecule microarray, fluorescence 635/667 nm, 0.5 µg/mL protein, primary screen (AID 1183); conditions: fluorescence 635 nm, higher = more signal
[2] = blood-stage malaria parasite viability loss – strain 3D7, DAPI fluorescence, 100 nL, primary screen (AID 1184);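 note: parasites grown inside human red blood cells in medium with human serum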; conditions: P. falciparum 3D7 growth, 3 d, higher = more signal
[3] = biological target: Homeobox protein Hox-A13 (Mus musculus) (UniProt Q62424); assay: disruptors of Hoxa13 oligonucleotide interaction – biochemical, fluorescence polarization, labeled oligonucleotide, primary screen (AID 1185); conditions: Hoxa13:DNA binding, 15 min, higher = more signal, called active from +8 up or from −8 down
[4] = blockers of DNA damage checkpoint Chk1 activation – imaging, HeLa, hydroxyurea, phospho-Chk1 antibody, percent positive cells, primary screen (AID 1186); conditions: hydroxyurea-induced phospho-Chk1 immunofluorescence imaging, higher = more signal
[5] = blockers of DNA damage checkpoint Chk1 activation – imaging, HeLa, hydroxyurea, phospho-Chk1 nuclear intensity, primary screen (AID 1187); conditions: hydroxyurea-induced phospho-Chk1 immunofluorescence imaging, higher = more signal

Chain of Homeobox protein Hox-A13 (Mus musculus) (Q62424 whole entry, looked up): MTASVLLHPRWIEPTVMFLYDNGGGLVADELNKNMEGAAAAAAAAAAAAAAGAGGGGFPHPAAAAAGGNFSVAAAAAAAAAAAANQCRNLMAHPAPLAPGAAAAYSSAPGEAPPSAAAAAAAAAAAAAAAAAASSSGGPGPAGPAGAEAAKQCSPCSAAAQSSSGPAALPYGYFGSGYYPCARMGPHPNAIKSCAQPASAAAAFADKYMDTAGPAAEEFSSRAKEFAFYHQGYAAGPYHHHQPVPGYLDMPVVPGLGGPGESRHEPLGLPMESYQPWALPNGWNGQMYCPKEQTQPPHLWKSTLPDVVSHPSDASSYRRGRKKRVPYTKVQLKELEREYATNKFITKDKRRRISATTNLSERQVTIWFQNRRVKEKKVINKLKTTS

SMILES	composite z-score [1]	composite z-score (XIP peptide (Xip251-270))	z-score [2]	z-score [3]	z-score [4]	z-score [5]
COc1ccc([Si](C)(C)[C@H]2[C@H](CC(=O)N3CCC[C@H]3CO)O[C@@]3(C(=O)N(C)c4c(Br)cc(C)cc43)[C@@H]2C)cc1	1.14 (inactive)	0.341	-1.56	-5.84 (inactive)	0.27 (inactive)	0.523 (inactive)
Cc1ccc(S(=O)(=O)N2[C@@H](c3ccccc3)C(C(=O)O)=CC[C@H]2c2ccc(F)cc2)cc1	-0.311 (inactive)	-0.0114	-0.204	-5.57 (inactive)	0.388 (inactive)	0.391 (inactive)
CN1C(=O)C2C=CC(C(O)c3ccc([N+](=O)[O-])cc3)N(Nc3ccccc3)C2C1=O (centres undefined)	0.924 (inactive)	0.818	-0.219	-4.24 (inactive)	0.533 (inactive)	0.397 (inactive)
CC(C)C[C@@H]1NC(=O)[C@@H]2C[C@H](C(=O)NCCCCCCNC(=O)CS)[C@H](c3ccc(O)cc3)N2C1=O	3.03 (inactive)	0.843	-1.19	-2.01 (inactive)	-0.265 (inactive)	-0.1 (inactive)
CCN1C(=O)C2CC(=O)C3C(CN(S(=O)(=O)c4ccc(C)cc4)C3c3ccc(C)cc3)C2C1=O (centres undefined)	0.761 (inactive)	-0.248	0.38	-4.69 (inactive)	0.137 (inactive)	-0.0394 (inactive)
C=CC[C@H](O)c1ccc(O)c2ccccc12	0.0693 (inactive)	0.512	-1.36	-2.1 (inactive)	0.835 (inactive)	1.01 (inactive)
CCCCCCc1nc(Cc2cc(OC)c(OC)c(OC)c2)c(C)c2c1[Si](C(C)C)(C(C)C)OC2	-0.814 (inactive)	0.0092	-2.76	-1.45 (inactive)	-0.817 (inactive)	-0.386 (inactive)
C=CCC(OC(C)=O)[C@@H]1[C@@H](N(Cc2cccc3ccccc23)C(=O)c2ccc(C)cc2)c2cc(OCCCO)ccc2N1C(=O)Cc1ccc2ccccc2c1 (some centres undefined)	-0.929 (inactive)	0.0814	-0.145	-0.0782 (inactive)	-0.648 (inactive)	-0.416 (inactive)
COC(=O)C(CC#Cc1ccc2c(c1)[C@]1(C(=O)N2)[C@H](C(N)=O)[C@H]2C(=O)O[C@H](c3ccccc3)[C@H](c3ccccc3)N2[C@@H]1c1ccccc1OCCO)C(=O)OC	0.898 (inactive)	0.817	-2.08	-1.12 (inactive)	-0.49 (inactive)	-0.137 (inactive)
[N-]=[N+]=Nc1ccccc1C[C@]1(C(=O)N2CCCCC2)N=C(c2ccc(OCCCO)cc2)O[C@H]1c1ccccc1	1.48 (inactive)	0.758	-2.34	-5.43 (inactive)	-0.554 (inactive)	-0.78 (inactive)
CC[C@H]1C2=C3C(CC[C@H]4C(OCc5ccc(F)cc5C(F)(F)F)OC[C@](C)([C@@H]34)N(C(=O)OC(C)(C)C)C2)C(COC(C)=O)C1COC(C)=O (some centres undefined)	0.28 (inactive)	0.633	-1.24	-3.07 (inactive)	0.127 (inactive)	0.294 (inactive)
O=C/C=C/c1ccc(-c2ccccc2)cc1	-1.46 (inactive)	-0.548	0.886	-1.34 (inactive)	0.236 (inactive)	0.792 (inactive)
COCCOC(=O)N1C(=O)[C@@]2(c3cc(C#CCNC(N)=O)ccc31)[C@H](c1ccccc1OCCO)N1[C@H](c3ccccc3)[C@H](c3ccccc3)OC(=O)[C@H]1[C@@H]2C(=O)N1CCCCCCC1	0.564 (inactive)	0.824	-2.13	0.831 (inactive)	-0.0593 (inactive)	-0.191 (inactive)
CC(C)C[C@@H]1NC(=O)[C@H]2C[C@@H](C(=O)O)[C@@H](c3cccc(OCCO)c3)N2C1=O	0.693 (inactive)	0.737	-0.404	-2.46 (inactive)	-0.03 (inactive)	-0.134 (inactive)
COc1ccc(C(=O)Nc2cccc(CN3C(=O)[C@]4(O[C@H](CC(=O)N(CCO)Cc5ccccc5)[C@@H]([Si](C)(C)c5ccc(OC)cc5)[C@@H]4C)c4ccccc43)c2)cc1	0.256 (inactive)	0.572	-2.49	-0.179 (inactive)	-0.571 (inactive)	0.0153 (inactive)
CC(C)c1ccc(NN2C(C(O)C3=C[C@H]4C[C@@H](C3)C4(C)C)C=CC3C(=O)N(c4ccccc4)C(=O)C32)cc1 (some centres undefined)	1.35 (inactive)	0.464	-0.0979	-2.33 (inactive)	-0.0307 (inactive)	-0.257 (inactive)
C=C(C(=O)CC[C@@H](OC(=O)c1ccccc1-c1ccccc1C(=O)O)c1ccc(CO)o1)C(C)C	0.525 (inactive)	0.434	1.88	-5.42 (inactive)	0.762 (inactive)	0.478 (inactive)

SMILES	composite z-score [1]	composite z-score (XIP peptide (Xip251-270))	z-score [2]	z-score [3]	z-score [4]	z-score [5]
COC(=O)[C@@]1(Cc2ccc(OC)cc2)[C@@H]2[C@@H](CC(=O)[C@H]2CC(=O)C(=O)N(C)C)CN1C(=O)c1ccccc1	0.206 (inactive)	0.516	-1.56	-2.61 (inactive)	0.0341 (inactive)	-1.04 (inactive)
COc1cccc(C)c1NC(=O)O[C@H]1[C@H](OC(=O)Nc2ccc3c(c2)OCO3)[C@H](OC(=O)Nc2ccc3c(c2)OCO3)[C@@H](OC)O[C@@H]1CO	0.574 (inactive)	0.798	-2.29	-7.67 (inactive)	-0.698 (inactive)	-1.29 (inactive)
CS(=O)(=O)CCOC(=O)C1=CC(CCCO)=CC(C2CC2)N(Cc2sc3ccccc3c2Cl)C=C1C(=O)OCCS(C)(=O)=O (centres undefined)	1.05 (inactive)	0.257	-3.02	-4.7 (inactive)	-0.207 (inactive)	-0.0474 (inactive)
C=C(CCCC)/C(=C/C[C@@H](OC(C)=O)c1ccc(OCCO)cc1)c1cc(C(=O)OC)ccc1OC	0.952 (inactive)	0.633	-3.06	-4.07 (inactive)	0.526 (inactive)	0.765 (inactive)
COC(=O)[C@@]1(Cc2ccccc2)[C@H]2c3cc(C(=O)N(C)C)n(Cc4nc5ccccc5[nH]4)c3C[C@H]2CN1C(=O)c1ccccc1	0.857 (inactive)	0.784	-0.542	-1.6 (inactive)	-0.283 (inactive)	0.0294 (inactive)
O=C1NC(=O)C2C1C=CC(C(O)C(O)CO)N2Nc1ccccn1 (centres undefined)	-0.325 (inactive)	0.129	0.488	-0.781 (inactive)	-0.163 (inactive)	-0.239 (inactive)
C[C@H]1C2[C@H](Cc3ccccc3)NC(=O)[C@]23C(=O)N[C@@H](Cc2ccccc2)C(=O)N2CCC[C@H]2C(=O)NC/C=C/CC/C=C/C3[C@@H]2O[C@]12C (some centres undefined)	0.182 (inactive)	0.457	-2.99	-7.13 (inactive)	-0.234 (inactive)	-0.437 (inactive)
COc1ccc(CCNC(=O)[C@@]2(c3ccc([N+](=O)[O-])cc3)CC(=O)N(C3CCCCC3)[C@@H]2c2ccc(CO)cc2I)cc1	0.548 (inactive)	0.671	-1.96	-3.27 (inactive)	0.129 (inactive)	0.294 (inactive)
COc1cc2c(cc1O)C(C)N(Cc1sc3ccccc3c1Cl)CC2 (centres undefined)	-0.173 (inactive)	0.547	-1.37	-3.39 (inactive)	-0.632 (inactive)	-0.817 (inactive)
O=C(c1ccccc1)N1Cc2ccccc2C[C@@]2(N=C(c3ccc(OCCCO)cc3)O[C@H]2c2ccccc2)C1=O	0.742 (inactive)	0.814	-1.92	-2.43 (inactive)	-0.0769 (inactive)	0.098 (inactive)
COc1c(C)cc(-c2cc3c(c(CCc4ccccc4)n2)[Si](C(C)C)(C(C)C)O[C@H]3c2ccccc2)cc1C	-0.0596 (inactive)	0.0209	-2.29	1.6 (inactive)	-0.0936 (inactive)	0.0911 (inactive)
COc1ccc(C(=O)Nc2ccc(CN3C(=O)[C@@]4(O[C@@H](CC(=O)N(CCO)Cc5ccccc5)[C@H]([Si](C)(C)c5ccc(OC)cc5)[C@H]4C)c4ccccc43)cc2)cc1	1.96 (inactive)	0.622	-0.992	-1.31 (inactive)	-0.543 (inactive)	-0.262 (inactive)
COCCCNC(=O)[C@]1(Cc2ccccc2CN=[N+]=[N-])N=C(c2ccc(OCCCO)cc2)O[C@@H]1c1ccccc1N=[N+]=[N-]	0.228 (inactive)	-0.184	-2.03	-0.994 (inactive)	-0.364 (inactive)	-0.601 (inactive)
C=CCNC(=O)[C@@H]1[C@H]2C(=O)O[C@H](c3ccccc3)[C@H](c3ccccc3)N2[C@H](c2ccc(OCCO)cc2)[C@@]12C(=O)Nc1ccc(C#CC3=CCCCC3)cc12	1.45 (inactive)	0.799	-1.39	1.89 (inactive)	0.269 (inactive)	0.273 (inactive)
C=CC[C@H](O)c1ccc(O)c(F)c1	-0.51 (inactive)	0.0085	-0.418	-1.51 (inactive)	-0.316 (inactive)	-0.264 (inactive)
C=CCNC(=O)[C@H]1[C@@H]2C(=O)O[C@@H](c3ccccc3)[C@@H](c3ccccc3)N2[C@@H](c2ccc(O)cc2)[C@]12C(=O)Nc1ccc(C#CCC(C(=O)OC)C(=O)OC)cc12	0.835 (inactive)	0.764	-0.214	-2.88 (inactive)	0.0976 (inactive)	0.543 (inactive)
C[C@]1(C(=O)NC2CC2)c2ccccc2C(=O)N(Cc2cc(F)cc(C(F)(F)F)c2)[C@H]1c1ccc(CO)cc1	0.431 (inactive)	0.883	0.0713	-3.51 (inactive)	0.361 (inactive)	0.529 (inactive)
